Here are results for 58 compounds from PubChem BioAssay AID1851 (National Center for Advancing Translational Sciences (NCATS), 2009).

About 2,600 (16%) of roughly 16,000 compounds were called active. Not shown: some 20% with an inconclusive outcome. The call rests on the fitted dose curve; in most records, active means well fitted curve in the direction sought with a large enough effect; inconclusive means small, poorly fitted or top-dose-only effect, or effect the other way; inactive means no such curve, though single readings can be large or run the other way. Only a sample is shown.
On the % scale 0 is the no-effect control and ±100 the full control effect.

This experiment deals with Cytochrome P450 2D6 (Homo sapiens) (UniProt P10635). Put plainly: Cytochrome panel assay with activity outcomes. As to conditions: recombinant CYP, pro-luciferin dealkylation, luminescence, p450-cyp2d6; series mostly up to 57.1 µM; activity, negative = inhibition: at the top concentration.
Chain of Cytochrome P450 2D6 (Homo sapiens) (P10635 whole entry, looked up): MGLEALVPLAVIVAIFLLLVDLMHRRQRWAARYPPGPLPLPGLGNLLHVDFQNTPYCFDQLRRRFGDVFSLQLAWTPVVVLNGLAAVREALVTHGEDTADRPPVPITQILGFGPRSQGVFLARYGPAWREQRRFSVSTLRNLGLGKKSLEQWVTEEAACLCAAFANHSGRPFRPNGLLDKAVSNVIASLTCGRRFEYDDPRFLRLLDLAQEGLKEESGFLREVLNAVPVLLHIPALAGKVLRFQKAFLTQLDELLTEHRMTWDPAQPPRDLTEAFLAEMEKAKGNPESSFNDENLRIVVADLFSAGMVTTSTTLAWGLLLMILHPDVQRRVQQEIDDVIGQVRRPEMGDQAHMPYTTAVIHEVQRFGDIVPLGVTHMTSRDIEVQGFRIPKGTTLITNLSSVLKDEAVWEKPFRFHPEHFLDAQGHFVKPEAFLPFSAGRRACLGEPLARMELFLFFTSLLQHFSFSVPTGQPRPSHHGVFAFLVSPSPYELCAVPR
On to `CCOc1cc(NC(=S)Nc2cccc(C)c2)c(OCC)cc1NC(=O)CC(C)C`, for which the “activity, negative = inhibition” value is -15.7% (inactive).
For the compound `CCc1cccc(N(C)C(N)=Nc2cccc3ccccc23)c1`, the AC50 was 0.2 µM (active).
For `Cc1cc(OC(=O)c2cc(F)c(F)cc2Cl)nc(C)n1`, the “activity, negative = inhibition” value was 0.508% (inactive).
As to `CCCCS(=O)(=O)NC1=NCN(Cc2ccco2)CN1`, the “activity, negative = inhibition” value is -3.88% (inactive).
Turning to `CN(Cc1ccco1)c1ncncc1-c1ccccc1Cl`, the AC50 is 12.6 µM (active).
In the case of `CCn1nc(C(=O)Nc2ccccc2C)c(Cl)c1Cl`, the “activity, negative = inhibition” value was 0.463% (inactive).
For the compound `Cc1nnc(NS(=O)(=O)c2ccc(N)cc2)s1`, the activity, negative = inhibition is -1.12% [at 25.6 µM] (inactive).
`CC(C)(C)N1C(=O)[C@H]2[C@H]3[C@H](O)[C@H](O)C/C(=N/NC(=O)OCc4ccccc4)[C@H]3CC[C@@H]2C1=O`: the activity, negative = inhibition was 6.89% [at 11.4 µM] (inactive).
For the compound `CCN1CCN(c2nc(C)c3c(n2)CCCC3=O)CC1`, the “activity, negative = inhibition” value was -16.4% (inactive). Consider `O=C(c1cccs1)N1CCN(C(=O)C(c2ccccc2)c2ccccc2)CC1`, for which the AC50 was 10 µM (active).
`COC(=O)c1cc2c(ccn2-c2ccc(F)cc2)n1CC(C)C`: the “activity, negative = inhibition” value was 13.8% (inactive).
Consider `CN1CCN(c2cc(-c3ccccc3C(F)(F)F)ncn2)CC1`, for which the “activity, negative = inhibition” value was -0.967% (inactive).
Take `O=C(Cc1ccccc1)Nc1ccccc1N1CCOCC1`: the “activity, negative = inhibition” value was -25.1% (inactive).
For the compound `C#C[C@@]1(OC(C)=O)CC[C@@H]2[C@@H]3CCC4=C[C@@H](OC(C)=O)CC[C@H]4[C@H]3CC[C@]21C`, the activity, negative = inhibition is -7.92% [at 25.6 µM] (inactive).
For the compound `N[C@@H](Cc1ccnnc1)C(=O)O`, the activity, negative = inhibition was -0.458% [at 11.4 µM] (inactive).
The AC50 is the midpoint of the concentration-response curve, whichever way the signal moves.
Take `N#Cc1ccc(CN2CCC3(CC2)CCN(S(=O)(=O)c2ccccc2)CC3)cc1`: the “activity, negative = inhibition” value is -7.01% (inactive).
On to `Cc1ccc(S(=O)(=O)Oc2cc(N)c3c(n2)CCC3)cc1`, for which the “activity, negative = inhibition” value is -20.4% [at 11.4 µM] (inactive).
With `N#CCSc1ncnc2c1cnn2CCO`, the “activity, negative = inhibition” value was -1.07% (inactive).
As for `O=C(NCCCN1CCN(C2CCCCC2)CC1)Nc1ccccc1C(F)(F)F`, the AC50 was 5.01 µM (active).
With `Cc1cccc(NC(=O)Cn2c(=O)oc3ccccc32)c1`, the AC50 is 3.16 µM (active).
With `O=C(Nc1ccccc1)N1CCCC2(CCN(C(=O)c3cnccn3)CC2)C1`, the “activity, negative = inhibition” value is -1.93% (inactive).
The same measure, in the same setting: to `CCc1cc2c(nc1CC)CCN(CC/C(C)=N/O[C@@H](C)c1cc(-c3c(C)cc(C)cc3C)no1)C2` belongs -13.3% [at 11.4 µM] (inactive).
Consider `N#Cc1c(-n2ccnc2)cccc1-n1ccnc1`, for which the AC50 was 6.31 µM (active).
Consider `CC1(C)OC[C@@H]2O[C@H](n3cnc4c(N)nc(Cl)nc43)[C@@H](OS(C)(=O)=O)[C@@H]2O1`, for which the activity, negative = inhibition was 8.22% [at 11.4 µM] (inactive).
As for `Cn1c(=S)c2[nH]c(SCCN3C(=O)c4ccccc4C3=O)nc2n(C)c1=O`, the activity, negative = inhibition was 2.46% [at 11.4 µM] (inactive).
Turning to `COCCn1c(=O)c(-c2cn(C)c3ccccc23)nc2cnc(N3CCNCC3)nc21`, the “activity, negative = inhibition” value was -5.08% (inactive).
In the case of `Cc1noc(C)c1-c1nccc(N(C)Cc2ccco2)n1`, the “activity, negative = inhibition” value was -10.1% (inactive).
As for `COc1c(Cl)cc(Cl)cc1CNCCNCC(C)O` (stereo not drawn), the AC50 is 1.78 µM (active).
Consider `O=C(C/C=N/OCc1ccc(F)cc1Cl)c1cnc(-c2ccccc2)s1`, for which the “activity, negative = inhibition” value was 10.7% (inactive).
In the case of `O=C(OCc1nc2ccccc2s1)c1ccc(Br)s1`, the “activity, negative = inhibition” value was -15.7% (inactive).
On the same count and under the same terms, next, `O=C(NNS(=O)(=O)c1ccccc1)c1cccnc1`: 14.2% [at 11.4 µM] (inactive).
Consider `CCOc1ccccc1CNCCN1CCOCC1`, for which the AC50 was 12.6 µM (active).
Take `Cc1cc(NC(=O)CSc2nc3ccccc3c(=O)n2CCCC(=O)NCc2ccco2)n[nH]1`: the AC50 is 15.8 µM (active).
With `N=C(N)SCCc1ccncc1`, the activity, negative = inhibition is -9.64% [at 11.4 µM] (inactive).
For `C[C@H]1O[C@@H](CC(=O)O)Cc2c1c(O)c1c(O)cc(-c3cc(=O)c4c(=O)c5c(c(=O)c=4c3=O)C[C@H](CC(=O)O)O[C@@H]5C)c(O)c1c2O`, the activity, negative = inhibition was -3.88% [at 11.4 µM] (inactive).
As for `C#CCCCO/N=C1/C[C@@H](O)[C@@H](O)[C@@H]2[C@@H]3C(=O)N(C4CCCCC4)C(=O)[C@H]3CC[C@@H]12`, the activity, negative = inhibition was 13% [at 11.4 µM] (inactive).
On to `O=C(Cc1ccc(Br)cc1)OCC(=O)c1ccc2c(c1)OCCO2`, for which the “activity, negative = inhibition” value is -1.3% (inactive).
`Cc1cc(Cl)ccc1OCC(=O)N/N=C1\CCCc2ccccc21`: the “activity, negative = inhibition” value is 19.9% (inactive).
Take `COc1cccc(/C=N/NC(=O)CSc2nnc(C)n2-c2ccccc2)c1O`: the “activity, negative = inhibition” value is -8.6% (inactive).
As for `N#Cc1cccc(-c2cc(NCc3ccccc3)ncn2)c1`, the “activity, negative = inhibition” value was -10.1% (inactive).
For the compound `CCOC(=O)c1nnc(-c2ccccc2)nc1NCc1ccccc1`, the “activity, negative = inhibition” value was -17.8% (inactive).
In the case of `CC(C)(C)c1cc(Br)c(O)c(CN(Cc2cc(C(C)(C)C)cc(Br)c2O)C2CCCCC2)c1`, the AC50 was 0.2 µM (active).
Still for that read-out and setting: next, `COc1cccc([C@@H]2Oc3ccc(OC)cc3/C(=N/O[C@@H](C)CN3CCCc4nc(C)c(C)cc43)[C@@H]2O)c1`: 3.98 µM (active).
For `COc1ccccc1-c1cncnc1NCc1cccs1`, the AC50 is 15.8 µM (active).
Turning to `O=S(=O)(O)c1ccc2cc(N=Nc3cc(S(=O)(=O)O)c4cccnc4c3O)ccc2c1`, the activity, negative = inhibition was -2.47% [at 11.4 µM] (inactive).
As to `CCN(CC)c1ccc(NC(=O)c2cnn(CC)c2)cc1`, the “activity, negative = inhibition” value was -6.55% (inactive).
With `CCOc1ccc(CC(=O)C2C(=O)CCCC2=O)cc1OCC`, the “activity, negative = inhibition” value was -15.5% (inactive).
Turning to `CC(=O)Nc1cc(C(F)(F)F)ccc1Oc1cccc(Br)c1`, the AC50 was 10 µM (active).
As to `CO[C@@H]1COC(=O)[C@H]2CCCN2C(=O)C/C=C\[C@@H](C)[C@H](OC)COC(=O)[C@H]2CCCN2C(=O)C/C=C\[C@H]1C`, the activity, negative = inhibition is 9.95% [at 11.4 µM] (inactive).
For the compound `O=c1nc2ccccc2c(NS(=O)(=O)c2ccc(Cl)cc2)n1-c1ccccc1`, the “activity, negative = inhibition” value was 10.2% (inactive).
As to `O=C(COc1ccc(Br)cc1)N1CCC(c2ccccc2)C1` (stereo not drawn), the AC50 was 17.8 µM (active).
Turning to `c1ccc([C@H](CCN2CCCC2)c2ccccn2)cc1`, the activity, negative = inhibition is 12% [at 11.4 µM] (inactive).
`C[n+]1cc(-c2ccccc2)n2c1CCCCC2`: the “activity, negative = inhibition” value is -26.8% (inactive).
Still for that read-out and setting: next, `COC(=O)[C@@H]1CC[C@H](C)[C@@H](c2ccc(C)cc2)N1C(=O)c1ccc(/C=N\O[C@@H](C)CN2CCCCc3nc(C)c(C)cc32)cc1`: -20.9% [at 11.4 µM] (inactive); `O=C(c1cccc(F)c1)N1CCC2(CC1)CN(c1cccc(-c3ccccc3)c1)C2`: 0.562% (inactive).
As for `Cc1ccc(OC(=O)c2cccc(C(=O)Oc3ccc(C)cn3)n2)nc1`, the “activity, negative = inhibition” value was -6.82% (inactive).
On to `CCOC(=O)c1[nH]c2cc3c(cc2c1NC(=O)CN1CCC2(CC1)OCCO2)OCO3`, for which the “activity, negative = inhibition” value is 3.18% (inactive).
Regarding `COc1ccc(OC)c(C(=O)CN2C(=O)NC(C)(c3ccccc3)C2=O)c1` (stereo not drawn), the “activity, negative = inhibition” value was 3.09% (inactive).
